Laboratory results from PubChem BioAssay (Tox21).
The source made the active and inactive calls. A call without a number means that no potency is given here. Calls follow the shape of the dose curve; as a rule, active = well fitted activation curve with a large enough effect in the repeat runs; inconclusive = weak or mixed curves; inactive = flat fitted curve, though single readings scatter.

Assay: A CellTox Green Cytotoxicity Assay to monitor cytotoxicity in HepG2 cells - 0 hour (AID 1224882); also: nearly all actives have a fitted effect of over 35% in size
Settings: CellTox Green fluorescence; series mostly up to 76.8 µM
Excerpt: National Center for Advancing Translational Sciences [NCATS]
NIH Chemical Genomics Center [NCGC]
U.S. Environmental Protection Agency [EPA]
National Institutes of Environmental Health Sciences [NIEHS]
National Toxicology Program [NTP]
Cell-based models are critical for drug discovery. Determining the natural cytotoxic effects resulting from test compounds is an essential research activity. A CellTox Green Cytotoxicity Assay to monitor cytotoxicity in real time of continues cell culture during 40 hours of the compound treatment was used to screen Tox21 10K library compounds in HepG2 cells. CellTox Green Cytotoxicity Assay is a nonlytic, homogeneous, biofluorescent method to measure cytotoxicity in cell culture after experimental manipulation. The assay system uses a proprietary asymmetric cyanine dye that is excluded from viable cells but preferentially stains the dead cell's DNA. […] Viable cells produce no appreciable increases in fluorescence. Therefore, the fluorescence signal produced by the binding interaction with dead cell DNA is proportional to cytotoxicity.
The mixture of HepG2 cell suspension and reagents were dispensed at 600cells/6 ul/well in 1536-well tissue culture treated black solid bottom plates using a Multidrop dispenser. After the assay plates were incubated at a 37 C/5% CO2 incubator for 5 hours, 23 nL of compounds dissolved in DMSO, positive and negative controls was transferred to the assay plate by a pintool work station. The plates were incubated at 37 C for 40 hours. The fluorescence intensity were measured at 0h, 8h, 16h, 24h, 32h and 40h time points using ViewLux plate reader during compound treatment.
Potency is read from the fitted curve at half-maximal effect.

| Structure (SMILES) | Potency | cytotoxicity |
| --- | --- | --- |
| CCCCCCOC(=O)C(C)CC (stereo not given) | inactive |  |
| CC1=CCC(=C(C)C)CC1 | inactive |  |
| CCC(=O)OC(=O)CC | inactive |  |
| CCc1oc2ccccc2c1C(=O)c1cc(I)c(O)c(I)c1 | inactive |  |
| Cc1cc(-c2ccc(N=Nc3cc(S(=O)(=O)O)c4ccccc4c3N)c(C)c2)ccc1N=Nc1cc(S(=O)(=O)O)c2ccccc2c1N | inactive |  |
| CC(C)CCCCCOC(=O)CCS | inactive |  |
| C#Cc1ccc(-c2ccccc2F)cc1 | inactive |  |
| CCCCN(CCCC)CC(O)c1cc(Cl)cc2c1-c1ccc(Cl)cc1/C2=C/c1ccc(Cl)cc1 (stereo not given) | inactive |  |
| S=c1nccc[nH]1 | inactive |  |
| S=C([S-])NCCNC(=S)[S-].S=C([S-])NCCNC(=S)[S-].[Mn+2].[Zn+2] | inactive |  |
| CC1(C)CC(O)CC(C)(C)N1 | inactive |  |
| O=c1[nH]c(=O)n([C@H]2C[C@H](O)[C@@H](CO)O2)cc1F | 5.35 µM (active) |  |
| C/C=C/C=C/COC(=O)C(C)C | inactive |  |
| Cc1cc(C)c(/C=C2\C(=O)Nc3ccccc32)[nH]1 | 10.7 µM (active) |  |
| OC/C=C/CO | inactive |  |
| COC(C)=O | inactive |  |
| CCOC(=O)c1ccc(C2CCC(NC[C@H](O)COc3ccc(O)c(NS(C)(=O)=O)c3)CC2)cc1 (stereo not given in full) | inactive |  |
| COC(=O)Nc1nc2ccc(C(=O)c3ccccc3)cc2[nH]1 | inactive |  |
| C=Cc1ccccc1C=C | inactive |  |
| NC[C@H]1O[C@H](O[C@H]2[C@H](O[C@@H]3O[C@H](CO)[C@@H](O)[C@H]3O)C(O)[C@H](N)C[C@@H]2N)[C@H](N)[C@@H](O)[C@@H]1O (stereo not given in full) |  | 11.3% [at 6.97 µM] (inactive) |

| Structure (SMILES) | Potency | cytotoxicity |
| --- | --- | --- |
| CCCCCC/C=C\CCCCCCCC(=O)O | inactive |  |
| Cc1ccc(-c2ccccc2)cc1 | inactive |  |
| CCCCNS(=O)(=O)c1ccc(C)cc1 | inactive |  |
| COc1cccc2c1C(=O)c1c(O)c3c(c(O)c1C2=O)C[C@@](O)(C(C)=O)C[C@@H]3O[C@H]1C[C@H](N)[C@H](O)[C@H](C)O1 | inactive |  |
| O=C(c1ccc(O)c(O)c1)c1ccc(O)cc1O | inactive |  |
| CCC(C)[O-].CCC(C)[O-].CCOC(=O)/C=C(/C)[O-].[Al+3] | inactive |  |
| FC(F)(F)c1cccc(Cl)c1 | inactive |  |
| Fc1ccc(C(c2ccc(F)cc2)N2CCNCC2)cc1 | inactive |  |
| O=C(O)c1cc(=O)c2ccccc2o1 | inactive |  |
| O=C1CCc2cc(OCCCCc3nnnn3C3CCCCC3)ccc2N1 | inactive |  |
| C#C[C@]1(OC(C)=O)CC[C@H]2[C@@H]3CCC4=C[C@@H](OC(C)=O)CC[C@@H]4[C@H]3CC[C@@]21C | inactive |  |
| COc1ccc(NC(=O)CC(C)=O)cc1 | inactive |  |
| O=S(=O)(O)c1ccc(N=Nc2c(O)ccc3ccccc23)cc1 | inactive |  |
| COc1cccc(OC)c1C(=O)O | inactive |  |
| CC(C(=O)O)c1ccc2c(c1)[nH]c1ccc(Cl)cc12 (stereo not given) | inactive |  |
| [Cu+] | inactive |  |
| CCOC(=O)NNc1ccc(N(CC)CC(C)O)nn1 (stereo not given) | inactive |  |
| O=C(O)c1ccc2cc(C(=O)O)ccc2c1 | inactive |  |
| C=CC(=O)Nc1cc2c(Nc3ccc(F)c(Cl)c3)ncnc2cc1OCCCN1CCOCC1 | inactive |  |
| O=C(O)c1cc(O)c2ccccc2c1O | inactive |  |
